Results on 96 compounds are retold here after PubChem BioAssay AID1626 (SRMLSC, 2009).

The campaign covered roughly 220,000 compounds. About 2,000 (0.91%) were called active. Inconclusive results (about 2%) are left out. Rule as the data show it: inconclusive = inhibition above about 80% without an active follow-up result; inactive = below that; test concentration not stated here. Only a sample is shown. Entries with a potency or affinity are not part of this list.

As a reminder, the inhibition is the relative decrease from the control value, in per cent.

This assay in a line: M. tuberculosis H37Rv growth inhibitors, H37Rv strain (AID 1626).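 Also: bacteria incubated seven days before Alamar blue readout; 0% = bacteria only wells and 100% = bacteria with antibiotic wells.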 As to conditions: hits give high values, concentration not given here.
For `CCOc1ccc(CC(=NCCc2ccccc2)C2=C(O)CC(C)(C)CC2=O)cc1OCC`, the inhibition was 6.31% (inactive).
Turning to `CCn1c(SCC(=O)Nc2ccc3c(c2)OCCO3)nnc1-c1c[nH]c2ccccc12`, the inhibition was -6.16% (inactive).
Turning to `O=C(Nc1nnc(-c2cccs2)o1)c1ccco1`, the inhibition is 71.2% (inactive).
In the case of `COc1cccc(C(=O)Nc2nnc(-c3cccs3)s2)c1`, the inhibition is 8.53% (inactive).
For the compound `O=C(Nc1nn[nH]n1)c1cccc(Oc2ccccc2)c1`, the inhibition is -4.2% (inactive).
Take `O=C(Nc1cccc(C(F)(F)F)c1)c1cc(-c2cccs2)on1`: the inhibition is -6.91% (inactive).
Take `CCCCNc1ccc(S(N)(=O)=O)cc1[N+](=O)[O-]`: the inhibition is -3.02% (inactive).
The result for `COC(=O)C1C(O)=C(C=Nc2cccc3ccccc23)C(=O)CC1(C)C` (stereo unspecified) reads 55% (inactive).
`COC(=O)C1C(O)=C(C=Nc2ccccc2)C(=O)CC1(C)C` (stereo unspecified): the inhibition was 18% (inactive).
In the case of `CC1CCN(C(=O)c2ccc(N3CC4CC(C3)c3cccc(=O)n3C4)c([N+](=O)[O-])c2)CC1` (stereo unspecified), the inhibition is -2.48% (inactive).
Under `Nc1cc(=O)[nH]c(SCC(=O)Nc2ccccc2Sc2ccccc2)n1` stands 0.31% (inactive).
Under `Nn1c(SCc2ccc(F)cc2)nnc1-c1cccnc1` stands 0.75% (inactive).
On to `Cc1ccc2nc(N=C(N)N)nc(C)c2c1`, for which the inhibition is 8.48% (inactive).
The result for `CCCC(=O)N/C(N)=N/c1nc(C)c2cc(C)ccc2n1` reads 31.5% (inactive); that for `Cc1cc(C)c2nc(/N=C(\N)NC(=O)c3ccccc3)nc(C)c2c1`, 5.97% (inactive); that for `Cc1nc(/N=C(\N)Nc2ccccc2)nc2ccccc12`, -4.15% (inactive).
Take `O=C(NCCNC(=O)c1ccc([N+](=O)[O-])cc1)c1ccncc1`: the inhibition was -5.65% (inactive).
Take `O=S(=O)(Nc1cccc2cn[nH]c12)c1ccc(F)cc1`: the inhibition is -1.2% (inactive).
In the case of `C/C(=N\OCC(=O)NC12CC3CC(CC(C3)C1)C2)c1cc2ccccc2o1`, the inhibition was 24.4% (inactive).
For the compound `CC(=O)NCCOc1ccc2oc3ccccc3c2c1`, the inhibition was 14.2% (inactive).
On to `O=C(c1ccccc1)N1CCCC(C(=O)N2CCN(c3ccccc3)CC2)C1` (stereo unspecified), for which the inhibition was -13.7% (inactive).
Take `OC(COCC(F)(F)C(F)(F)C(F)(F)C(F)F)Cn1c2ccccc2c2ccccc21` (stereo unspecified): the inhibition was 47.2% (inactive).
`CC(=O)N(C)c1ccc(OCC(O)Cn2c3ccc(Cl)cc3c3cc(Cl)ccc32)cc1` (stereo unspecified): the inhibition was -0.39% (inactive).
With `CCn1c(SCC(=O)Nc2nc(C)cs2)nnc1-c1cccnc1`, the inhibition is 10.4% (inactive).
In the case of `O=C(NCc1cccnc1)/C(=C/c1ccc(-c2cccc(Cl)c2)o1)S(=O)(=O)c1ccccc1`, the inhibition is 56.8% (inactive).
Turning to `O=C(NCc1cccnc1)c1ccc(-c2ccc(Cl)cc2)o1`, the inhibition was -1.29% (inactive).
`CC(=O)NCCCc1nc2ccccc2n1Cc1ccccc1C`: the inhibition was -3.1% (inactive).
Consider `Cc1ccccc1Cn1c(C(C)O)nc2ccccc21` (stereo unspecified), for which the inhibition is 1.24% (inactive).
In the case of `CCC(=O)Nc1nonc1-c1nc2ccccc2n1Cc1cccc2ccccc12`, the inhibition is 20.3% (inactive).
The result for `CC(=O)NCc1nc2ccccc2n1Cc1ccccc1C` reads -1.94% (inactive).
Consider `CCn1c(NCc2ccccc2Cl)nc2ccccc21`, for which the inhibition was 1.72% (inactive).
For the compound `CC(=O)NCCc1nc2ccccc2n1Cc1ccccc1`, the inhibition is 2.23% (inactive).
Turning to `CCS(=O)(=O)c1nc2ccccc2n1Cc1ccccc1Cl`, the inhibition is 0.3% (inactive).
In the case of `CC(=O)Nc1nc2ccccc2n1CCN(C)C`, the inhibition is -1.12% (inactive).
Take `Cc1cc(C)c(C(=O)Nc2ccc(Br)c(C(F)(F)F)c2)c(C)c1`: the inhibition is 50.8% (inactive).
`C=CCN(C(=O)CNC(=O)c1ccco1)C(C(=O)NC1CCCCC1)c1ccccc1` (stereo unspecified): the inhibition is -3.02% (inactive).
As for `COc1ccc2nc3sc(C(=O)NCCN4CCc5ccccc5C4)cc3cc2c1`, the inhibition is 11.3% (inactive).
In the case of `Cn1c(CCNC(=O)OC(C)(C)C)n[nH]c1=S`, the inhibition was -7.46% (inactive).
Under `CC12CCC(C(=O)Nc3ccccc3N3CCOCC3)(CC1=O)C2(C)C` (stereo unspecified) stands -3.66% (inactive); under `O=c1[nH][nH]cc1C=Nc1ccc(Cl)cc1`, 4.25% (inactive).
On to `COc1cccc(N=Cc2c[nH][nH]c2=O)c1`, for which the inhibition was -5.96% (inactive).
Under `C/[N+]([O-])=C/c1c(OCc2ccc(Cl)cc2Cl)ccc2ccccc12` stands 10.9% (inactive).
Under `Cc1c(C(=O)Nc2ccc(F)cc2)c2ccccn2c1CCc1ccncc1` stands 1.73% (inactive).
For `Cc1ccc(C)c(Cn2c(=O)n(CCC(=O)NCc3ccco3)c(=O)c3sccc32)c1`, the inhibition was -2.02% (inactive).
For `O=C1CC(c2ccco2)CC2=C1C(c1ccccc1)n1nc(C(F)(F)F)nc1N2` (stereo unspecified), the inhibition is 2.19% (inactive).
On to `CCOC(=O)c1sc(NC(=O)COC(=O)CNC(=O)C2CCCCC2)c(C(=O)OCC)c1C`, for which the inhibition was -1.65% (inactive).
Turning to `O=C(COc1nc2ccccc2nc1N1CCOCC1)NC1CCCCC1`, the inhibition is 5.49% (inactive).
As for `CC(=O)Nc1ccc(S(=O)(=O)N2CCN(c3nnnn3-c3ccccc3)CC2)cc1`, the inhibition was -0.88% (inactive).
The result for `O=S(=O)(CS(=O)(=O)c1ccc(Cl)cc1)c1ccc(Cl)cc1` reads 6.17% (inactive); that for `c1ccc(-c2cc(-c3nc(-c4ccccn4)no3)c3ccccc3n2)cc1`, 9.71% (inactive).
As to `c1ccc(-c2nc(C3CCCCC3)no2)cc1`, the inhibition was 3.47% (inactive).
Consider `O=C(CN1CCCCC1)c1ccc(OC(F)F)cc1`, for which the inhibition was -5.74% (inactive).
With `c1ccc(N2CCOCC2)c(Nc2nc3ccccc3n3cnnc23)c1`, the inhibition is 8.42% (inactive).
As to `c1ccc(N2CCCCC2)c(Nc2nc3ccccc3n3cnnc23)c1`, the inhibition was 14.3% (inactive).
In the case of `Nc1cc(OC(=O)c2cccs2)nn1S(=O)(=O)c1ccc(F)cc1`, the inhibition was 5.67% (inactive).
`Cc1ccc(NC(=O)Cn2c(O)c(N=NC(=O)c3cc([N+](=O)[O-])ccc3O)c3ccccc32)cc1`: the inhibition is 45.8% (inactive).
For `Cc1cc(C)n(-c2nc3ccccc3nc2N2CCC(C)CC2)n1`, the inhibition is 2.59% (inactive).
On to `Cc1cc(N2CCN(c3ccccc3)CC2)nc(-c2ccccc2)n1`, for which the inhibition was -10.3% (inactive).
For `Cc1cc(N2CCN(c3ccccc3)CC2)nc(N)n1`, the inhibition was -2.3% (inactive).
In the case of `Cc1cc(Cl)nc(-n2nc(C)cc2C)n1`, the inhibition was -0.69% (inactive).
On to `O=c1cn[nH]c2ccccc12`, for which the inhibition was -1.28% (inactive).
As for `CCOc1cc(/C=N\NC(=O)C2C(=O)NCC2c2ccccc2)ccc1OC` (stereo unspecified), the inhibition was -8.61% (inactive).
Consider `Cc1c(Br)ccc(NC(=O)CCN2C(=O)C3C4CCC(C4)C3C2=O)c1C` (stereo unspecified), for which the inhibition is -22.5% (inactive).
As for `CCOC(=O)c1c(N2C(=O)C3CC(C)=C(C)CC3C2=O)sc(C)c1C` (stereo unspecified), the inhibition is -1.38% (inactive).
With `COc1ccc(NC(=O)CNc2ccc(C#N)cc2)cc1`, the inhibition was -4.76% (inactive).
As for `COc1ccc(NC(=O)CNc2cccc(C#N)c2)cc1Cl`, the inhibition is -9.7% (inactive).
For `N#Cc1ccccc1NC(=O)CNc1ccc(Cl)c(C(F)(F)F)c1`, the inhibition is 1.74% (inactive).
In the case of `COc1ccccc1NC(=O)CNc1ccc(F)c(Cl)c1`, the inhibition is -4.82% (inactive).
On to `Cc1noc(C)c1/C=N/Nc1ccccn1`, for which the inhibition was -11.2% (inactive).
Under `COC(=O)c1ccccc1NC(=O)c1sc(N)nc1C` stands -3.82% (inactive).
Under `CCC/C=C1/CCCOC(C(=O)NCc2ccccc2)(C(F)(F)F)C1` (stereo unspecified) stands -24.5% (inactive).
As for `O=C(Nc1ccc(-c2csc(Nc3cccc(C(F)(F)F)c3)n2)cc1)c1ccccc1`, the inhibition is 0.91% (inactive).
For the compound `O=C(Nc1ccc(-c2csc(Nc3ccccc3)n2)cc1)c1cc([N+](=O)[O-])cc(C(F)(F)F)c1`, the inhibition was 50.3% (inactive).
Regarding `O=C(Nc1cccc(-c2csc(Nc3cccc(C(F)(F)F)c3)n2)c1)c1cc([N+](=O)[O-])cc(C(F)(F)F)c1`, the inhibition is -8.7% (inactive).
The result for `O=C(Nc1ccc(-c2csc(Nc3ccccc3)n2)cc1)c1cccc(C(F)(F)F)c1` reads 14.9% (inactive); that for `CCOc1ccccc1N(CC(=O)NCc1ccccc1)C(=O)CCC(=O)Nc1cc(C)ccn1`, -1.77% (inactive).
Regarding `Cc1cc(NCCCN2CCOCC2)n2c(nc3ccccc32)c1C#N`, the inhibition is -4.69% (inactive).
Turning to `CC1=C(C(=O)OC(C)C)C(c2cccs2)n2ncnc2N1` (stereo unspecified), the inhibition is 7.3% (inactive).
Turning to `CC(=O)Nc1ccc(C(=O)/C=C/c2ccco2)cc1`, the inhibition was -0.44% (inactive).
As for `O=C(/C=C\c1ccco1)c1ccc(NC(=O)c2ccco2)cc1`, the inhibition was -2.87% (inactive).
As to `COCCCNC(=S)N(Cc1ccccc1)Cc1nc2ccccc2c(=O)[nH]1`, the inhibition is -7.77% (inactive).
Under `NC(=O)C(=CNc1nc(-c2ccc(Cl)c(Cl)c2)cs1)C(N)=O` stands -3.81% (inactive); under `OC1=C(O)c2nc3cc(C(F)(F)F)ccc3nc21`, -3.35% (inactive); under `COc1ccc(NCc2ccc([N+](=O)[O-])s2)c(OC)c1`, 79.8% (inactive).
`COc1cccc(NCc2ccc([N+](=O)[O-])s2)c1`: the inhibition is 15.2% (inactive).
`NC(=O)c1ccc(NC(=O)C2CCCO2)cc1` (stereo unspecified): the inhibition was -8.76% (inactive).
For `CC(C)COC(=O)c1ccc(NC(=O)C2C3C=CC(C3)C2C(=O)O)cc1` (stereo unspecified), the inhibition was 58.1% (inactive).
As for `CCCCNS(=O)(=O)c1ccc(NC(=O)C2CCCO2)cc1` (stereo unspecified), the inhibition is 6.1% (inactive).
The result for `COC(=O)c1ccc(NC(=O)C2C3C=CC(O3)C2C(=O)O)cc1` (stereo unspecified) reads -12.1% (inactive); that for `COC(=O)c1ccc(NC(=O)c2ccc(NC(=O)C3CCCO3)cc2)cc1` (stereo unspecified), 10.1% (inactive).
The result for `CCCCNC(=O)c1ccc(NC(=O)C2CCCO2)cc1` (stereo unspecified) reads 0.89% (inactive); that for `COC(=O)c1ccc(NC(=O)C2CCCO2)cc1` (stereo unspecified), -10.3% (inactive); that for `CCOC(=O)c1cc(NC(=O)C2CCCO2)cc(C(=O)OCC)c1` (stereo unspecified), 3.41% (inactive).
`Cn1ncc(C#N)c1NC(=O)C1CC(c2ccc(Cl)c(Cl)c2)=NO1` (stereo unspecified): the inhibition was -5.17% (inactive).
With `COC(=O)c1[nH]c2ccccc2c1NC(=O)CN1CC(C)OC(C)C1` (stereo unspecified), the inhibition was -0.75% (inactive).
With `CCOC(=O)N1CCN(C(=O)Cc2ccc(C)cc2)CC1`, the inhibition is -3.57% (inactive).
